The values that follow come from PubChem BioAssay (NCATS).

“And” between values parts separate entries of the source, which are not always exact repeats. Equal entries are not always repeated. Inconclusive results are not listed. The source made the active and inactive calls. Unless noted, calls come from the whole dose curve; as a rule, active = well fitted curve in the direction sought with a large enough effect; inconclusive = small, poorly fitted or top-dose-only effect, or another doubt; inactive = no such curve, though single readings can be large; an effect the other way counts as inactive or inconclusive. Bridge positions count the residues as written; N and C are the ends. Square brackets hold non-standard residues; d marks the D form. Peptide text beside a SMILES is read from it. * marks the point of attachment. Octanoyl(6-Me) = CCC(C)CCCCC(=O)*; Dab = NCC[CH](N)C(=O)O

The target in assay [1] is Cytochrome P450 3A4 (Homo sapiens) (UniProt P08684). Put plainly: qHTS Assay for Inhibitors and Substrates of Cytochrome P450 3A4 (AID 884). Note: series mostly up to about 57 µM; % is set by controls: 0 for no effect and ±100 for the full control effect; nearly all actives have a fitted effect of over 50% in size. The essentials: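 20 nM human CYP3A4 with 25 uM Luciferin-PPXE (at KM) in 200 mM KPO4, preincubated 10 min with compound; NADPH regeneration started a 60 min RT reaction. Luciferin detected by luminescence, normalized to 57 uM ketoconazole as full inhibition.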

Assay [2] has as its target Bile acid receptor (Homo sapiens) (UniProt Q96RI1). The experiment in a line: qHTS assay for small molecule antagonists of farnesoid X receptor signaling (AID 588526; calls by dose curve; note: % is set by controls: 0 for no effect and ±100 for the full control effect). The essentials: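 Concentration-response titrations were fitted to the Hill equation for half-maximal inhibition and maximal response, with data normalised to 50 uM chenodeoxycholic acid and DMSO control wells. Cells: FXR-UAS-bla HEK293T, dialyzed FBS.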

Assay [3] has as its target Glucocorticoid receptor (Homo sapiens) (UniProt P04150). The experiment in a line: qHTS assay for small molecule agonists of glucocorticoid receptor signaling (AID 588532; active = well fitted curve in the direction sought with a large enough effect in the signal ratio, with a control signal flat; the % refers to the signal ratio;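 note: 100% = dexamethasone at 0.1 µM and 0% = DMSO only wells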). The conditions noted are these: HeLa MMTV-bla, beta-lactamase ratio, agonist, 18 h; stronger effect = higher value; percent of dexamethasone control, DMSO zero. An outline of the steps:
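Titration series, up to 92 uM, applied to GRE-bla HeLa cells for 18 h at 37 C. Detection by CCF4 FRET substrate after 2 h at RT.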
(In qHTS, concentration-response curves come from the screen itself.)

Assay [4] has the same target. Put plainly: qHTS assay for small molecule antagonists of glucocorticoid receptor signaling (AID 588533; active = well fitted inhibition curve with a large enough effect in the signal ratio, with a control signal flat, not every such curve was filed as active; the % refers to the signal ratio;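 note: cells stimulated with 2 nM dexamethasone as agonist; % is set by controls: 0 for no effect and ±100 for the full control effect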). An outline of the steps:
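Antagonist-mode qHTS: compound titrations added to GRE-bla HeLa cells, then dexamethasone 2 nM final; 18 h, 37 C. CCF4 FRET fluorescence normalized to dexamethasone and DMSO; IC50 from Hill fit.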

A short description of assay [5]: qHTS assay for small molecule antagonists of peroxisome proliferator-activated receptor delta signaling (AID 588535; active = well fitted inhibition curve with a large enough effect in the signal ratio, with a control signal flat, not every such curve was filed as active; the % refers to the signal ratio;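 for max response: cells co-treated with a PPAR-delta agonist as stimulator during compound exposure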). The conditions noted are these: HEK293T PPARd-UAS-bla, beta-lactamase FRET ratio, 18 h; 460 nm channel. The essentials:
(§1)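 GeneBLAzer PPAR-delta-UAS-bla HEK293T cells in medium with 2% charcoal/dextran FBS were preincubated 5 hrs at 37 C, then given compounds, incubated 18 hrs at 37 C, and read by CCF4 beta-lactamase fluorescence; IC50 from Hill fits.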

Assay [6] concerns the target Peroxisome proliferator-activated receptor delta (Homo sapiens) (UniProt Q03181). Described as above. The essentials:
as §1

For assay [7], the target named is Peroxisome proliferator-activated receptor gamma (Homo sapiens) (UniProt P37231). Put plainly: qHTS assay for small molecule antagonists of peroxisome proliferator-activated receptor gamma signaling (AID 588537; active = well fitted inhibition curve with a large enough effect in the signal ratio, with a control signal flat, not every such curve was filed as active; the % refers to the signal ratio;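 note: reporter cells co-stimulated with 50 nM rosiglitazone agonist during compound treatment; % of control where 0% means no effect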). An outline of the steps:
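PPAR-gamma-UAS-bla HEK293 cells (3000/well, 1% charcoal/dextran-stripped FBS) were preincubated 6-6.5 h at 37 C, given titrated compounds, then stimulated with 50 nM rosiglitazone for 16 h. Beta-lactamase activity was read with CCF4 dye; IC50 came from Hill fits.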

The target in assay [8] is Vitamin D3 receptor (Homo sapiens) (UniProt P11473). Put plainly: qHTS assay for small molecule antagonists of vitamin D receptor signaling (AID 588541; calls by dose curve;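 note: receptor activated by calcitriol during compound treatment; series mostly up to about 77 µM; % is set by controls: 0 for no effect and ±100 for the full control effect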). An outline of the steps:
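VDR-UAS-bla HEK293T cells (2000/well, 2% charcoal-stripped FBS) were treated with titrated compounds plus 1-alpha,25-dihydroxyvitamin D3 (50 nM or 3 nM final) for 16 h at 37 C. CCF4 beta-lactamase fluorescence was read; Hill fits gave IC50.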

Assay [9] is described as follows: qHTS assay to identify small molecules that stimulate interleukin-8 (IL-8) secretion (AID 651758; active = well fitted activation curve with a large enough effect in the signal ratio; the % refers to the signal ratio; note: 0% is about no effect). An outline of the steps: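 THP-1, 2000 cells/well; cpd 16 h, 37 C; add cryptate + XL665 anti-IL-8 Abs; RT 1-3 h; TR-FRET read.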
Assay [10] in a line: qHTS assay for environmental chemicals that activate the Aryl hydrocarbon Receptor (AhR) signaling pathway (AID 651777). Note: % of control where 0% means no effect; nearly all actives have a fitted effect of over 15% in size. The conditions noted are these: 1A2-DRE human hepatoma cells, luciferase, 24 h; activation: stronger effect = higher value. An outline of the steps: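 Human hepatoma 1A2-DRE cells, stably carrying a dioxin response element and CYP1A2 promoter driving luciferase, were exposed to compounds for 24 hr at 37 C and 5% CO2. Luciferase signal was then read after 30 min One-Glo at room temperature.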

Assay [11] addresses Nuclear receptor ROR-gamma (Homo sapiens) (UniProt P51449). Put plainly: qHTS assay for small molecule antagonists of the retinoid-related orphan receptor gamma (ROR-gamma) signaling pathway (AID 651802). Note: series mostly up to about 92 µM; % is set by controls: 0 for no effect and ±100 for the full control effect; nearly all actives have a fitted effect of over 60% in size. An outline of the steps: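 CHO cells carrying TET-inducible ROR-gamma and an ROR response element–luciferase reporter were exposed to compound, then induced with doxycycline. After 16hr at 37C, luminescence was read; lower signal indicates antagonism.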

A short description of assay [12]: Cellular Toxicity (caspase-3) Hek293 (AID 664).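 Note: cells exposed to compound for 16 h at 37 °C before readout.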 The essentials:
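HEK293 cells were exposed to compounds in complete medium for 16 hr at 37 °C, then caspase-3/7 activity was read by Caspase-Glo 3/7 luminescence after 20 min at room temperature. Data normalized to DMSO and 100 uM tamoxifen; AC50 from Hill fits.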

The nature of assay [13]: Cellular Toxicity (caspase-3) N2a (AID 665).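 Note: compound exposure lasted 16 h at 37 °C before readout.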 The essentials:
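Mouse N2a neuroblastoma cells (1500/well) were treated with compounds for 16 h at 37 °C, then caspase-3/7 activity was read by Caspase-Glo luminescence after 1 h at room temperature. Data were normalized to DMSO and 10 uM staurosporine; AC50 from Hill fits.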

A short description of assay [14]: qHTS assay for small molecule agonists of the antioxidant response element (ARE) signaling pathway (AID 651741; active = well fitted activation curve with a large enough effect in the signal ratio; the % refers to the signal ratio; note: % of control where 0% means no effect). The essentials:
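ARE-bla HepG2 cells (beta-lactamase reporter under ARE control) were plated at 2,000 cells/well, preincubated 5 h at 37 C/5% CO2, then treated with DMSO-dissolved compounds for 16 h at 37 C; LiveBLAzer B/G FRET substrate added, fluorescence read after 2 h at room temperature.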

A short description of assay [15]: Cell Viability - LYMP2-004 (AID 966).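 Note: plate controls were DMSO only for no effect and tetraoctylammonium bromide control for full effect; nearly all actives have a fitted effect of over 65% in size.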 An outline of the steps:
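Human lymphoblastoid cells (2500/well) in complete medium were treated with compounds for 24 hr at 37 C, then intracellular ATP was measured by CellTiter-Glo luminescence. AC50 values came from Hill-equation fits of concentration-response data.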

In assay [16] the target is Ubiquitin carboxyl-terminal hydrolase 1 (Homo sapiens) (UniProt O94782). The experiment in a line: Inhibitors of USP1/UAF1: Pilot qHTS (AID 504865). Note: nearly all actives have a fitted effect of over 35% in size. Note: potency is the fitted concentration of half-maximal effect. An outline of the steps: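 In 50mM HEPES pH 7.8 containing 0.5mM EDTA, 1mM TCEP, 0.1 mg/ml BSA and 0.01% Tween-20, 1nM USP1/UAF1 is exposed to compound for 15 min, then Ub-Rho (150nM final) is added and fluorescence is read over time.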

The nature of assay [17]: Cell Viability - LYMP1-002 - Assay at 24 hr (AID 993). Note: % is set by controls: 0 for no effect and ±100 for the full control effect. The essentials:
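Human lymphoblastoid LYMP1-002 cells, 2500/well in complete medium, were treated with compounds for 24 h at 37 C; intracellular ATP was read by CellTiter-Glo luminescence. AC50 values came from Hill-equation fits of qHTS concentration-response data.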

The target in assay [18] is Glucocorticoid receptor (Homo sapiens) (UniProt P04150). The experiment in a line: GR-GFP Redistribution (AID 450;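 active = compounds whose dose series gives a full or clear partial fitted curve of increased nuclear translocation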; note: potency is the fitted concentration of half-maximal effect). The conditions noted are these: U2OS GR-GFP nuclear translocation, laser cytometry, 2 h.
Assay [19] shares this target. The experiment in a line: GR-EFC Redistribution (AID 451; calls by dose curve; note: potency is the fitted concentration of half-maximal effect). The conditions noted are these: CHO-K1 GR-EFC translocation, beta-gal luminescence, 2 h. The essentials: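 CHO-K1 cells stably expressing nuclear-localized β-gal enzyme acceptor and GR fused C-terminally to the enzyme donor fragment; ligand-driven nuclear translocation restores β-gal by complementation. Compounds titrated up to 46 uM final, 2 h at 37 °C; luminescence read.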

Chain of Ubiquitin carboxyl-terminal hydrolase 1 (Homo sapiens) (O94782 whole entry, looked up): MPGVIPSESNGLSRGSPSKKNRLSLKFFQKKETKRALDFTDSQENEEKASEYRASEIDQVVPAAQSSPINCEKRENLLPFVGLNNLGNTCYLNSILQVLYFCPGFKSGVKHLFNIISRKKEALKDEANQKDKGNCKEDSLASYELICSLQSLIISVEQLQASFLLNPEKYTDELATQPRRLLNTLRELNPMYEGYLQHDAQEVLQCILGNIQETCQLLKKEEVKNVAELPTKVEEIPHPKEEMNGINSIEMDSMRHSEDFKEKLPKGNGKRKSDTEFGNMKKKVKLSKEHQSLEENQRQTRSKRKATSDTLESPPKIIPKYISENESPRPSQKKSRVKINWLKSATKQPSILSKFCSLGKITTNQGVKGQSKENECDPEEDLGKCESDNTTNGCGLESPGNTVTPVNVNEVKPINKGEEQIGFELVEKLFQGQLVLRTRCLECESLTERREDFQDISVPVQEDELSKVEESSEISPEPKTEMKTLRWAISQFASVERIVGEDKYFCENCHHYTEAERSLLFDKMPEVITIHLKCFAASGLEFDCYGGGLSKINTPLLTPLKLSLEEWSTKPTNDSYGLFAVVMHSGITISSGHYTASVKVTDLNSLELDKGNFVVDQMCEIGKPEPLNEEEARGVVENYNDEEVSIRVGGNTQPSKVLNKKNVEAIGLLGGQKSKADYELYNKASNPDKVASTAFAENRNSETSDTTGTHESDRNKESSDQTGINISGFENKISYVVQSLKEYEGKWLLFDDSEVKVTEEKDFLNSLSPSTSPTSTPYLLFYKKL
Chain of Peroxisome proliferator-activated receptor gamma (Homo sapiens) (P37231 whole entry, looked up): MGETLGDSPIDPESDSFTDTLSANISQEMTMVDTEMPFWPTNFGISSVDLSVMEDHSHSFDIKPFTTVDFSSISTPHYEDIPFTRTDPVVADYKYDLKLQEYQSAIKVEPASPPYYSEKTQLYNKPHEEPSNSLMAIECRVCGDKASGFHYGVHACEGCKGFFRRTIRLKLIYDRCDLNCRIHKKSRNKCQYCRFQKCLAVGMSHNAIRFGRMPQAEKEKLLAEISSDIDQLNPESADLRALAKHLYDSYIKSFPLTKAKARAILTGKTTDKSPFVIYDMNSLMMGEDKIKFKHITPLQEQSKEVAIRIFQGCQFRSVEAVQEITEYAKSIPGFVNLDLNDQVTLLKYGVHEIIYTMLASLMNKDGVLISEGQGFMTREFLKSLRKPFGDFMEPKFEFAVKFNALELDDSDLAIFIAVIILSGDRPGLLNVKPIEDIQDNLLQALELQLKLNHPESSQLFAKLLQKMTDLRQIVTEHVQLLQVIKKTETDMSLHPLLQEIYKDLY
Chain of Peroxisome proliferator-activated receptor delta (Homo sapiens) (Q03181 whole entry, looked up): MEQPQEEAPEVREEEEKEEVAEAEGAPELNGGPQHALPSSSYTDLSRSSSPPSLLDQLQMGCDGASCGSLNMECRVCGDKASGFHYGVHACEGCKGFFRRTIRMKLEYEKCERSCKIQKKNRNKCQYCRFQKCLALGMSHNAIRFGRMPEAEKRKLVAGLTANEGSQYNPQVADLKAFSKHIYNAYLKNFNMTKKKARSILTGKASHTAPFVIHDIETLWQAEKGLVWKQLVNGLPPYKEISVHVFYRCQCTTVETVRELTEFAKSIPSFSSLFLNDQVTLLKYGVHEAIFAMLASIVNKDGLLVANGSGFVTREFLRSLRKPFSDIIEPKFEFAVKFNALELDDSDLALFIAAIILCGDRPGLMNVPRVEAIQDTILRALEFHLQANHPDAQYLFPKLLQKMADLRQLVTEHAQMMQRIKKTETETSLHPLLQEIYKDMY
Chain of Nuclear receptor ROR-gamma (Homo sapiens) (P51449 whole entry, looked up): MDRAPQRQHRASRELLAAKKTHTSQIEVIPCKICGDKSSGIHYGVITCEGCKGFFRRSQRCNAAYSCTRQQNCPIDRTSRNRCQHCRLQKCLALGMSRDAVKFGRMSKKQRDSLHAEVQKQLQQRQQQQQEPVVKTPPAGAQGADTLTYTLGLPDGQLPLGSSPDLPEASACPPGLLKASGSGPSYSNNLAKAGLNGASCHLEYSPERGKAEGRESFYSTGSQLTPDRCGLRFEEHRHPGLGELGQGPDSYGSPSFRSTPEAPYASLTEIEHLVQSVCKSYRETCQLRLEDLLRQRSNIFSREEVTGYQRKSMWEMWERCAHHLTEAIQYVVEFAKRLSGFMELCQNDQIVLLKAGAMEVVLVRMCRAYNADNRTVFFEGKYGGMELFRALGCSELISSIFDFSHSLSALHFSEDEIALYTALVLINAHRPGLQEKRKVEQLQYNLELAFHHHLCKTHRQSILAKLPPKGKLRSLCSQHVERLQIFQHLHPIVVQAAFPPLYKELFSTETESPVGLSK
Chain of Vitamin D3 receptor (Homo sapiens) (P11473 whole entry, looked up): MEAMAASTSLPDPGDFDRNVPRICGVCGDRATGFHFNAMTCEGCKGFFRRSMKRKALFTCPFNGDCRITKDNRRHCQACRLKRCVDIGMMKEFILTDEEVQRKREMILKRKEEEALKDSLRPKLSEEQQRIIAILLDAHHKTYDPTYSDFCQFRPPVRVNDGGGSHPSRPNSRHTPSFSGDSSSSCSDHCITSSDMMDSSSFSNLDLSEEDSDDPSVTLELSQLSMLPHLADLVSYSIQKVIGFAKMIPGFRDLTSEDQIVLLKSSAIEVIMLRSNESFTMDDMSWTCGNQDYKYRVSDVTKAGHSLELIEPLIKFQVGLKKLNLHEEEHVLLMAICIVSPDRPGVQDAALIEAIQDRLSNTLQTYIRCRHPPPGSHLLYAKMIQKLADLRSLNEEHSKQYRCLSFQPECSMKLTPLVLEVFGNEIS
Chain of Cytochrome P450 3A4 (Homo sapiens) (P08684 whole entry, looked up): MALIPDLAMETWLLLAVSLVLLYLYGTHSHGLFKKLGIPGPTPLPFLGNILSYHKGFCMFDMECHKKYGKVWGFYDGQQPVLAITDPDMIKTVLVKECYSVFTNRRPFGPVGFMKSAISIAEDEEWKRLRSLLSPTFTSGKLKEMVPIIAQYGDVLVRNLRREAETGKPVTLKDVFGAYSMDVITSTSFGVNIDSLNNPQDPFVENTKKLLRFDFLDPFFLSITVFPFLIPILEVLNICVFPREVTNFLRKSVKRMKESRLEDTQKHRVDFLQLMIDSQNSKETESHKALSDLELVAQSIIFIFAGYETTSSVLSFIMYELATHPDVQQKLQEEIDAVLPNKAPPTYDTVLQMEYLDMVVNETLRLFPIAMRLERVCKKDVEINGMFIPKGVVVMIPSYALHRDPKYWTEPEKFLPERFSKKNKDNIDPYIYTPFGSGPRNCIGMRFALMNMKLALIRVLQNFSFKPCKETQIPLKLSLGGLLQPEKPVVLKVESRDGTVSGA
Chain of Glucocorticoid receptor (Homo sapiens) (P04150 whole entry, looked up, the tested form may be a part): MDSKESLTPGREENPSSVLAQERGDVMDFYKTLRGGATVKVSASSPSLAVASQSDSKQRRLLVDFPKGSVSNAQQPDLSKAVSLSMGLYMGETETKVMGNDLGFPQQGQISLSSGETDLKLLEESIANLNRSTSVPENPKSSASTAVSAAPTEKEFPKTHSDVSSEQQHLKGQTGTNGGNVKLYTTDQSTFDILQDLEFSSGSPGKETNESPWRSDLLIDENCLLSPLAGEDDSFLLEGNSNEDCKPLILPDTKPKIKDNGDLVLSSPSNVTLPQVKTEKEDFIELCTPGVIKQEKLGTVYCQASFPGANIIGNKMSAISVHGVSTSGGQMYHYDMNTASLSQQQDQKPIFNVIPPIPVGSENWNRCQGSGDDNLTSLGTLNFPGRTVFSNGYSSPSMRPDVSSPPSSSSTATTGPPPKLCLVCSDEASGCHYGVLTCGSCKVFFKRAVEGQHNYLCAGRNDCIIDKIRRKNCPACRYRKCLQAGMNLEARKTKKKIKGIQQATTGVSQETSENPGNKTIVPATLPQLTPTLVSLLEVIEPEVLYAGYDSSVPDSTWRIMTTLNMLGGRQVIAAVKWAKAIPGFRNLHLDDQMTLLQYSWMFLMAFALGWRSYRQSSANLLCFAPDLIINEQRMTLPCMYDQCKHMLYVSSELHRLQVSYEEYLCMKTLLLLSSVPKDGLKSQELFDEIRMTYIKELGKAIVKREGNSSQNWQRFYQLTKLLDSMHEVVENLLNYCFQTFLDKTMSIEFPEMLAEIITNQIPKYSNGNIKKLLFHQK
Chain of Bile acid receptor (Homo sapiens) (Q96RI1 whole entry, looked up): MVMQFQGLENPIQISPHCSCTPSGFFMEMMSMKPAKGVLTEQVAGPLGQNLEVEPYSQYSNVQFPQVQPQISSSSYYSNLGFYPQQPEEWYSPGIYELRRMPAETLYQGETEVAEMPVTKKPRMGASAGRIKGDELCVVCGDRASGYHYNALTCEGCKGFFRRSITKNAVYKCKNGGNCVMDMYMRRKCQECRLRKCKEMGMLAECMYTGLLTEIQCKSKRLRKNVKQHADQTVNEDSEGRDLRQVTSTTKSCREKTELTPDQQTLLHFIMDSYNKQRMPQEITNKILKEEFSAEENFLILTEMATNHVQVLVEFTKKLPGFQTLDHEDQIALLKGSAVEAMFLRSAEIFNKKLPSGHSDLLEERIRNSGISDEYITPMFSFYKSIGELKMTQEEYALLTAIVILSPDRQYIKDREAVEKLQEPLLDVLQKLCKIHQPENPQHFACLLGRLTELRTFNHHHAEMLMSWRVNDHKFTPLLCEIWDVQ

For `COC(=O)CCCCC(=O)OC`, the Potency entry in assay [1], in [4], in assay [6], in [9] and in assay [11] was “inactive” each time. Moreover, the call in assay [2], in assay [7] and in [8] was inactive. Besides, the activation in assay [3] was 7.61% (inactive) and 12.5% (inactive); in assay [10], 3.11% (inactive) and -1.77% (inactive) and 1.4% (inactive). Further, the max response in assay [5] was 25.3% and -0.778%.

Consider `Nc1ccc(S(=O)(=O)O)cc1`, for which the compound was called inactive in assay [12], in assay [13], in assay [2] and in [8]. Besides, the Potency entry in [1] and in assay [14] was “inactive” in each case. The activation in assay [10] was -0.977% (inactive) and -1% (inactive).

As to `CN(C)CCCCCCN(C)C`, the compound was called inactive in assay [12], in assay [13], in assay [2] and in [8]. Further, the Potency entry in assay [1], in [15], in [16], in [4], in [6] and in assay [14] was “inactive” in each case. Moreover, the max response in assay [5] came to 53.3%.

Turning to `Cc1ccc([N+](=O)[O-])cc1N`, the compound was classed as inactive in assay [12], in assay [2], in [7] and in assay [8]. The Potency result in assay [17], in [6] and in [11] was “inactive” in each case. Moreover, the max response in assay [5] was 18.4% and -6.91%.

In the case of `CC(C)=CCCC(C)CCO` (stereo not given), the outcome in [12] and in assay [7] was inactive. Besides, the Potency result in assay [1], in [17], in assay [16], in assay [4], in [6] and in [14] was “inactive” each time. In assay [11], the Potency entry is “inactive”. Also, the activation in assay [3] was 0.913% (inactive) and 4.62% (inactive). For the same compound, the max response in assay [5] was 6.53% and 29.8%.

Take `COc1c2ccoc2cc2oc(=O)ccc12`: the Potency in assay [18] and in [19] was > 46 µM (inactive) in each case. The result in assay [13], in [7] and in assay [8] was inactive. Also, the Potency entry in assay [15] and in assay [11] was “inactive” throughout. Further, the activation in assay [3] is 3.88% (inactive).

`c1ccccc1`: the outcome in assay [13], in assay [2], in assay [7] and in [8] was inactive. The Potency entry in assay [1], in [4], in assay [14], in assay [9] and in assay [11] was “inactive” each time. For the same compound, the activation in assay [3] is -2.25% (inactive) [middle of 4 runs].

`CCCCCCCCO`: the Potency entry in assay [1], in assay [15], in assay [17], in assay [4], in assay [6] and in assay [14] was “inactive” in each case. Also, in assay [11], the Potency entry is “inactive”. Further, the activation in [3] was -2.22% (inactive) and -1.08% (inactive). The max response in assay [5] is -13.8% and 47.8%. For the same compound, the outcome in assay [7] and in [8] was inactive.

As to `COC(=O)c1ccc(C=O)cc1`, the compound was called inactive in assay [12], in [2], in assay [7] and in [8]. Moreover, the Potency result in [1], in [4], in assay [6], in assay [14] and in assay [11] was “inactive” each time. In addition, the activation in assay [3] is 8.1% (inactive) and -8.49% (inactive). In addition, the max response in assay [5] was 6.11% and 19.8%.

On to `CCC(C)CCCCC(=O)NC(CCN)C(=O)NC(C(=O)NC(CCN)C(=O)NC1CCNC(=O)C(C(C)O)NC(=O)C(CCN)NC(=O)C(CCN)NC(=O)C(CC(C)C)NC(=O)C(Cc2ccccc2)NC(=O)C(CCN)NC1=O)C(C)O` (stereo not given) ({Octanoyl(6-Me)}-[Dab]T[Dab][Dab][Dab]FL[Dab][Dab]T; lactam 4-C; configuration not given here), for which, in assay [16], the Potency is 50.1 µM (active).

With `Cc1cccc([N+](=O)[O-])c1C`, the compound was called inactive in [12], in assay [7] and in [8]. For the same compound, the Potency result in [17], in assay [6], in [14] and in [9] was “inactive” throughout. Also, the max response in assay [5] is -14.5% and -6.43%. Besides, the activation in assay [10] is 0.368% (inactive) and -0.256% (inactive).

As for `CC(=O)OC/C=C(\C)CCC=C(C)C`, the call in assay [13] and in assay [7] was inactive. For the same compound, in assay [3], the activation is 3.31% (inactive) and -2.94% (inactive). Besides, the Potency result in [4], in assay [6] and in assay [11] was “inactive” throughout. Further, in assay [5], the max response was -10.2% and 0.451%.
